Rows were chosen to be rich in hits. Some 7.7% of all compounds tested hit in one or more screens of this group.
TbPYK inhibitor: blocks Trypanosoma brucei pyruvate kinase. Q57TT1. TbPYK enzyme, Kinase-Glo Plus ATP luminescence, 45 min. Potency, µM (doses to about 76.8 µM), for the others: top-dose activity, negative = inhibition, hits mostly inhibitors. 410,000 compounds, 0.12% hits. AID 624173; note: potency is the fitted concentration of half-maximal effect; nearly all actives have a fitted effect of over 50% in size
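Enzyme and substrate buffer are dispensed first and compound is pin-transferred. ADP at 130 uM final then starts the reaction, which runs 45 min at room temperature. Detection reagent is added for 10 min before luminescence is imaged.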
Sm TGR inh: blocks Schistosoma mansoni thioredoxin glutathione reductase | purified TGR, DTNB reduction, TNB absorbance 405 nm | Q962Y6 | Potency, µM (highest dose often 114 µM), inactives show at the highest dose activity change, negative = inhibition, usual class: inhibitors | 360,000 compounds, 3% hits; note: potency is the fitted concentration of half-maximal effect; nearly all actives have a fitted effect of over 60% in size
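Kinetic colorimetric format: TGR-catalysed, NADPH-driven DTNB reduction monitored via TNB absorbance. Enzyme dispensed at 20 nM; compound exposure 15 min at room temperature before reaction start.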
RE007 growth inh: less growth of the S. pombe RE007 Vpr strain | 360,000 compounds, 0.21% hits | Potency, µM (top dose mostly 92.2 µM), without a hit: top-dose activity change, negative = less growth, usual class: inhibitors | S. pombe RE007 Vpr strain, BacTiter-Glo ATP luminescence, 24 h; active = well fitted falling curve with a large enough effect; inconclusive = small, poorly fitted or top-dose-only effect; inactive = no such curve, though single readings can be large or run the other way; note: potency is the fitted concentration of half-maximal effect; nearly all actives have a fitted effect of over 50% in size
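Fission yeast RE007 carrying one integrated HIV-1 vpr copy, seeded at OD 0.01 in PMG+AL medium with 23 nL pinned compound. Grown 24 h at 30 degrees; viability read by BacTiter-Glo luminescence after 5 min.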
FMDV inh: antivirals against foot and mouth disease virus | FMDV antiviral cell-based qHTS | Potency, µM (doses to about 57.9 µM), without a hit: top-dose activity change, negative = inhibition, usual class: inhibitors | 410,000 compounds, 1.2% hits; calls by dose curve; tested in HEK293T cells; note: read-out not given here; potency is the fitted concentration of half-maximal effect; nearly all actives have a fitted effect of over 45% in size
FBPA Giardia inh: Giardia lamblia aldolase inhibition; 290,000 compounds, 0.71% hits; Potency, µM (titrated, usually from 59.6 µM), for inactives: at the top dose activity, negative = inhibition, most hits filed as inhibitors; purified Giardia FBPA; A8B2U2; note: potency is the fitted concentration of half-maximal effect; nearly all actives have a fitted effect of over 55% in size
Target sequence (A8B2U2 whole entry, looked up): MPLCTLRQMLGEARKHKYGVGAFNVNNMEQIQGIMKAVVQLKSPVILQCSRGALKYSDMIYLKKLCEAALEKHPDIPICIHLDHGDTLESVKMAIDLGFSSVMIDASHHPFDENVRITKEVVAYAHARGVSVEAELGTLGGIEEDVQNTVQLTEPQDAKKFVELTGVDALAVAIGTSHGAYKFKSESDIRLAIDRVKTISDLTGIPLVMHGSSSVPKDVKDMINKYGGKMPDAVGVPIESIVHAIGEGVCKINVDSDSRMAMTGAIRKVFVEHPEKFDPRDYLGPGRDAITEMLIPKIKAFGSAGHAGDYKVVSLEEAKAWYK
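40 nM FBPA preincubated 10 min at RT with compound (up to 57.5 uM final), then substrate plus GAPDH/TPI/NAD/arsenate coupling and diaphorase/resazurin added. Fluorescence read after 20 min at RT, 525/598 nm.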
HCMV antiviral: inhibitors of human cytomegalovirus. HFF cells, HCMV-luciferase reporter, 72 h; active compounds read low. activity change, negative = inhibition, % at 57.5 µM. 410,000 compounds, 4.5% hits. AID 1259415; in the data active = activity change below about -60%; inconclusive = no clear call, values can overlap the other calls; inactive = above about -39%
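HFF cells seeded 16 h at 37C, treated with compounds, infected with luciferase-reporter HCMV at MOI 1 PFU/cell; luciferase read at 72 h post infection, normalized to buffer-only and Salinomycin controls.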
Numbers without * were called inactive; ? = inconclusive; . = no result shown; + = active, no number; ! = a repeat was not active; [ ] = remark or other dose. Unless noted, calls come from the whole dose curve; as a rule, active = well fitted curve in the direction sought with a large enough effect; inconclusive = small, poorly fitted or top-dose-only effect, or another doubt; inactive = no such curve, though single readings can be large; an effect the other way counts as inactive or inconclusive. % is set by controls: 0 for no effect and ±100 for the full control effect.

SMILES	TbPYK inhibitor	Sm TGR inh	RE007 growth inh	FMDV inh	FBPA Giardia inh	HCMV antiviral
Cc1ccc(Cl)cc1NC(=O)C(C)n1nc(-c2ccccc2)ccc1=O (configuration not stated)	0%	-5%	.	-2%	.	-10
Cc1nnc(NC(=O)c2cc(-c3ccco3)nc3ccccc23)s1	.	7.9µM*	.	.	.	-5
CC(C)(C)c1ccc(C(=O)Nc2ccc(NC(=O)c3ccco3)cc2)cc1	-7%	-30%	-16%	.	2%	-83*
O=C(CN1CCN(S(=O)(=O)c2ccc(F)c(Cl)c2)CC1)N1CCc2ccccc2C1	4%	.	24%	-24%	.	-25
COc1ccccc1CCNC(=O)c1cc(COc2cccc(C(F)(F)F)c2)on1	3%	8%	-2%	0%	.	+
CCC1(Cc2ccc(N)cc2)CCC(=O)NC1=O (configuration not stated)	0%[157 µM]	.	.	.	.	.
O=C(Nc1ccc([N+](=O)[O-])cc1)C(=O)Nc1cccc(C(=O)O)c1	?	9%	?	10µM*	0%	0
CN1CCC(N(C)S(=O)(=O)c2ccc(C(C)(C)C)cc2)CC1	-10%	1%	0%	-16%	-13%	-91*
c1ccc2c(c1)Sc1ccccc1N2CC1CN2CCC1CC2 (configuration not stated)	0%	-2%	-18%[18.4 µM]	-17%	1%	-60*
O=c1c(Br)c(N2CCCC2)cnn1-c1ccccc1	-4%	1%	6%	43%	3%	15
Cc1ccc(N(CC(=O)NC2CCCC2)C(=O)c2ccc(C)s2)cc1	1%	.	2%	1%	-2%	-5
CCN1/C(=C/C=C/C=C/C=C/c2sc3ccccc3[n+]2CC)Sc2ccccc21	?	40µM*	1%	10µM*	?	-96*
C/C(=N\NC(=O)Cc1ccc(Cl)cc1)c1ccc(F)cc1	0%	?	0%	-16%	14%	0
O=C(O)c1c(C(=O)O)c2ccccc2[nH]c1=O	.	.	.	-3%	?	.
CN1CCc2c(sc(NC(=O)c3ccc([N+](=O)[O-])o3)c2C(N)=O)C1	1%	?	-29%	-6%	.	-104*
CCCCC[n+]1cccc2c3ccccc3ccc21	-3%	8%	-10%	?	-21%	-95*
O=C(CN1CCN(S(=O)(=O)c2ccccc2)CC1)Nc1ccc([N+](=O)[O-])cc1	-3%	-4%	-2%	0%	-19%	-69*
NC(=O)c1cccc(N)c1	.	.	.	-7%[210 µM]	-1%	.
O=C(Cc1ccccn1)c1ccc(Cl)cc1	-4%	-12%	?	46%	.	-68*
O=C(NN=Cc1c(O)ccc2ccccc12)c1ccc2c(c1)OCO2	-1%	.	3%	20%	.	-102*
Cc1nc2ccc(S(=O)(=O)NC(CC(C)C)C(=O)N3CCN(c4ccc(F)cc4)CC3)cc2s1 (configuration not stated)	3%	-14%	.	?	.	-7
COC(=O)c1ccccc1NC1CC(=O)N(c2c(C)cccc2C)C1=O (configuration not stated)	-4%	7.1µM*	-3%	-24%	-3%	15
O=C1COc2ccc(C(=O)COC(=O)/C=C/c3ccco3)cc2N1	-15%	13µM*	4%	-27%	.	.
c1ccc(CNc2nnnn2-c2ccccc2)cc1	-1%	0%	-3%	20%	-2%	-72*
CC(C)(C)c1ccc(NC(=O)COc2ccc(-n3ccnc3)cc2)cc1	-13%	2%	-7%	11µM*	-3%	-86*
SMILES	TbPYK inhibitor	Sm TGR inh	RE007 growth inh	FMDV inh	FBPA Giardia inh	HCMV antiviral
NS(=O)(=O)c1ccc(CCNC(=O)CCS(=O)(=O)c2ccc(Br)cc2)cc1	-6%	0%	-15%	-9%	5%	42
Cc1ccc2nc(N(CCCN(C)C)C(=O)c3sc4ccccc4c3Cl)sc2c1	-7%	?	-11%	18µM*	-6%	-78*
Cc1ccc(OCCCC(=O)NC2CCCCC2)cc1	-6%	40µM*	-4%	1%	-1%	-12
CCCC[C@@H]1CCCO[C@@](C(=O)NCCN2CCOCC2)(C(F)(F)F)C1	.	.	.	.	0%	.
CCOc1ccc(-n2ccnc2SCC(=O)Nc2ccc(OC)cc2OC)cc1	0%	8%	.	-3%	.	-32
O=C(Nc1nnc([C@@H]2C[C@H](O)[C@@H](CO)O2)s1)c1cccc(OC(F)(F)F)c1	-1%	.	7%[18.4 µM]	9%	.	-84*
CCN(CC)S(=O)(=O)c1cc(NC(=O)c2ccc(-n3cncn3)c([N+](=O)[O-])c2)ccc1C	4%	-9%	-4%	13µM*	.	-84*
CCCN(C(=O)c1cc2c(s1)-c1ccccc1SC2)c1ccccc1F	4%	-2%	.	-19%	.	-68*
Cc1cccc(NC(=O)CCn2cnnn2)c1	1%	89µM*!	-2%	-3%	1%	23
Cc1ccc(NS(=O)(=O)c2ccc3[nH]c4c(c3c2)CCCC4)cc1N(C)C	-13%	1%	.	58%	.	3
CC(=O)c1sc(NC(=O)C2CC(=O)N(Cc3ccco3)C2)nc1-c1ccccc1 (configuration not stated)	-6%	-17%	5%	-25%	.	-14
Cc1ccc(C)c2[nH]c(=O)c(CN(CC3CCCO3)C(=S)NCc3ccco3)cc12 (configuration not stated)	-16%	28µM*	-8%	7%	-7%	0
O=C(NCCc1ccccn1)C1CC12CCN(C(=O)c1ccccc1Cl)CC2 (configuration not stated)	.	.	.	-12%	.	.
O=C(CSc1nc2ccccc2o1)Nc1nc2ccccc2s1	-1%	4%	-9%	20%	2%	29
C/C(CC(=O)Nc1ccccn1)=N\NC(=O)c1ccccc1	.	-3%	.	.	0%	.
COc1ccc(CCNC(=O)C2CCCN(Cc3nc(-c4ccccc4C)oc3C)C2)cc1OC (configuration not stated)	3%	-23%	0%	?	-1%	-21
CCS(=O)(=O)c1c(Nc2ccc(F)c(Cl)c2)sc(C(=O)c2ccccc2)c1N	3%	-15%	.	-29%	.	1
COC(=O)C1CCN(C(c2cccs2)c2sc3nc(C)nn3c2O)CC1 (configuration not stated)	1%	4%	-3%	-14%	2%	-14
S=C1SCN(CC2CC2)CN1CC1CC1	-2%	11%	?	-22%	?	-77*
Cn1cccc1/C=C1\C(=O)NC(=O)N(Cc2ccco2)C1=O	-7%	40µM*	-5%	0%	0%	?
